# Screening data: PubChem, Buhrlage Lab, Dana-Farber Cancer Institute and Novartis Institutes for BioMedical Research (Cambridge, Mass)
# USP10 inh: inhibitors of human USP10 deubiquitinase; Ubiquitin carboxyl-terminal hydrolase 10 (Homo sapiens), Q14694; purified USP10, Ub-rhodamine fluorescence, 60 min; inhibition, % at 20 µM; 47,000 compounds, 1.1% hits; AID 1645856, 2021
# USP17 inh: inhibitors of human USP17 deubiquitinase. purified USP17, Ub-rhodamine cleavage fluorescence, 3 h. inhibition, % at 50 µM. Ubiquitin carboxyl-terminal hydrolase 17-like protein 5 (Homo sapiens), A8MUK1. 47,000 compounds, 6.5% hits. AID 1645855, 2021
# USP28 block: inhibitors of human USP28 deubiquitinase; Ubiquitin carboxyl-terminal hydrolase 28 (Homo sapiens), Q96RU2; purified USP28, Ub-rhodamine cleavage fluorescence, 30 min; inhibition, % at 25 µM; 47,000 compounds, 3% hits
# USP30 inh: inhibitors of human USP30 deubiquitinase; Ubiquitin carboxyl-terminal hydrolase 30 (Homo sapiens), Q70CQ3; purified USP30, Ub-rhodamine cleavage fluorescence; inhibition, % at 25 µM; 47,000 compounds, 5.3% hits; AID 1645860, 2021
# USP8 inh: inhibitors of human USP8 deubiquitinase; purified USP8, Ub-rhodamine cleavage fluorescence, 30 min; inhibition, % at 20 µM; Ubiquitin carboxyl-terminal hydrolase 8 (Homo sapiens), P40818; AID 1645853, 2021; 47,000 compounds, 4.2% hits
# OTUD3 block: inhibitors of human OTUD3 deubiquitinase | inhibition, % at 25 µM | purified OTUD3, Ub-rhodamine fluorescence, 2 h | 47,000 compounds, 0.7% hits
# Target sequence (Q5T2D3 whole entry, looked up): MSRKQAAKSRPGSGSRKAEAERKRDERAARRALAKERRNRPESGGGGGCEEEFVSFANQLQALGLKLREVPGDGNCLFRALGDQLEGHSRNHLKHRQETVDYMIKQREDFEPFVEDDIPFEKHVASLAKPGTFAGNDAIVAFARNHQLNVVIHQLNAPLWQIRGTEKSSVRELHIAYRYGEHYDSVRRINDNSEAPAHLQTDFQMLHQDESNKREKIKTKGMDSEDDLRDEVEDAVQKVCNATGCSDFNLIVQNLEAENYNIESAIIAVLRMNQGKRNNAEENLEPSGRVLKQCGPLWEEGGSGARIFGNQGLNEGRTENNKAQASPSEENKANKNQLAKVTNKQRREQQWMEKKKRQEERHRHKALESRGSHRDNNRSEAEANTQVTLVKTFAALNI
# Numbers stand for hits; – = inactive; · = no result given. A selection: hits, their analogues and other compounds. The true share with any hit is near 13%. Cut-off read from the data, not from the text of the source: active = inhibition above about 30%; inactive = the rest.
SMILES,USP10 inh,USP17 inh,USP28 block,USP30 inh,USP8 inh,OTUD3 block
Cc1nc2c(c(-c3ccc(O)cc3)n1)CCNCC2,–,–,–,–,45.7,–
O=S(=O)(c1cc(F)cc(F)c1)N1CCc2nc3ccccc3n2CC1,–,–,–,–,–,–
O=C(NCCc1nc(-c2ccncc2)n[nH]1)c1cccc2cccnc12,–,–,·,·,–,–
COc1ccccc1/C=C/C(=O)Nc1sc2c(c1C(N)=O)CCCC2,–,–,–,–,–,–
COc1ccc(CC(NC(C)=O)C(=O)NC2CCN(c3c(Cc4ccccc4)c(C)nc4ncnn34)CC2)cc1OC (centres undefined),–,47.3,–,70.8,–,–
CC(=O)N1CCc2cc(S(=O)(=O)NCc3ccc(C)cc3)ccc21,–,57,–,–,–,–
CC(C)c1cccc(OCCOCCN2CCNCC2)c1,–,–,48.0,–,–,–
O=C(COC(=O)C1(c2ccc(Cl)cc2)CCCC1)c1ccc2c(c1)OCCO2,–,–,–,–,–,–
CN1CCc2nnc(C3CCCN3C(=O)c3cc(C4CCCCC4)no3)n2CC1 (centres undefined),–,–,–,–,–,–
COc1ccccc1C1[C@@H]2CCCC[C@]2(O)CCN1CC(N)=O (some centres undefined),–,–,–,–,–,–
Cc1ccc(CNC(=O)c2nn(C)c3c2CCc2sccc2-3)cc1,–,·,36,33,–,–
O=C(CC1C(=O)N(CC2CCCO2)c2nc3ccccc3n21)Nc1cccc(F)c1 (centres undefined),–,–,–,–,–,–
Cn1c(=O)c2c(nc(CN3CCN(CCO)CC3)n2CCCc2ccccc2)n(C)c1=O,–,–,–,–,–,–
COc1ccc(S(=O)(=O)N2CCOCC2)cc1NC(=O)COc1ccc([N+](=O)[O-])cc1,–,–,–,–,–,–
CC(=O)N1CCc2cc(S(=O)(=O)NCC3COc4ccccc4O3)ccc21 (centres undefined),–,38,–,–,–,–
O=C1CCSc2ccccc2N1Cc1ccc([N+](=O)[O-])cc1,–,–,–,33.4,–,–
Cc1cc(C)c(NC(=O)Cc2c(C)nc3c(-c4ccccc4)c(C)nn3c2C)c(C)c1,–,–,–,34.7,–,–
Cc1noc(-c2cc(=O)n(CC(=O)NCc3ccccc3Cl)c3ccccc23)n1,–,–,–,–,–,–
OC1(c2ccc(Cl)cc2)CCN(c2nccc(-c3ccccc3)n2)CC1,–,–,–,–,–,–
Cc1ccc(-c2c3c(=O)n(C)c(=O)n(C)c3cn2-c2ccc3c(c2)OCCO3)cc1,–,–,–,–,63,–
CCc1cccc(NC(=O)CCc2nc3c(C)nn(-c4ccccc4)c3n(C)c2=O)c1,–,48.0,–,–,–,–
CC1=C(c2ccc(C(C)C)cc2)S(=O)(=O)N(CC(=O)Nc2ccccc2C)C1=O,–,–,39,32,–,–
CCOC(=O)c1cc2c(ccn2C)n1Cc1ccc2ccccc2n1,–,–,–,–,57.1,–
COc1ccc(C)cc1NC(=O)C(OC(=O)c1cc(S(=O)(=O)N2CCOCC2)ccc1C)c1ccccc1 (centres undefined),–,–,–,–,–,–
Cc1cccc(C(C)C)c1NC(=O)CN1c2ccc(F)cc2-c2ccccc2S1(=O)=O,–,–,–,30,–,–
SMILES,USP10 inh,USP17 inh,USP28 block,USP30 inh,USP8 inh,OTUD3 block
COc1ccc(-c2cc(C(=O)N3CCN(c4ccc(F)cc4)CC3)[nH]n2)cc1,–,–,–,–,–,–
Cc1cc(C)cc(NC(=O)c2ccc(N3C(=O)C(C)CS3(=O)=O)cc2Cl)c1 (centres undefined),–,–,·,·,–,–
CCN(C(=O)c1cc2c(Cl)nc3ccccc3c2s1)c1ccccc1F,–,–,–,71,–,–
Cc1cccc(S(=O)(=O)N2CCc3nc4ccccc4n3CC2)c1,–,84.1,–,–,–,–
CCS(=O)(=O)N1CCc2cc(C(=O)Nc3ccc4c(c3)OCCO4)ccc21,–,–,93,–,–,–
Cc1ccc(NC(=O)CSc2cc(N3CCCCC3)ncn2)cc1F,–,–,–,31,–,–
O=C(NCc1ccccc1)c1cccc(-c2cnc(N3CCCC3)nc2)c1,–,–,–,–,–,–
Oc1ccc2c3c1[C@@H](O)C1OC1[C@]31Oc3cccc4c3[C@](C=C[C@@H]4O)(O2)O1 (some centres undefined),–,46,–,–,–,–
COc1ccc2cc(C(=O)NCc3ccccn3)[nH]c2c1,–,–,–,–,–,–
Cc1nc(C2CCCN2C(=O)c2ccccn2)nc2c1CC(=O)N2CCc1ccccc1F (centres undefined),–,–,–,–,61,–
Cc1cc(C)c(NC(=O)CSc2nc3cn(C)nc3c(=O)n2CC2CC2)c(C)c1,–,60.8,–,69.8,41.9,–
Cc1ccc(Cn2nnc3c(=O)[nH]c(C4CCN(C(=O)C5CCC5)CC4)nc32)cc1,–,–,–,–,–,–
COCCN(C(=O)C1CC1)c1nc(-c2ccccc2)cs1,–,–,–,–,31,–
COc1ccccc1N1CCN(C(=O)CCCn2c(=O)[nH]c3ccc(Br)cc3c2=O)CC1,–,–,–,–,–,–
Cc1nnc(-c2ccc3ccn(CC(=O)NC4CCCCCC4)c3c2)o1,–,–,–,–,–,–
Cc1nc(NCC2CCN(C(=O)CCN)CC2)c2cc(Cl)ccc2n1,–,–,–,–,–,–
CC(C)(C)c1ccc(NC(=O)CCn2ccc(=O)[nH]c2=O)cc1,–,–,–,39.8,–,–
Cc1cc(CSc2ncccc2C(=O)Nc2ccnn2Cc2ccccn2)no1,–,–,–,–,–,–
Cc1c(Cc2ccccc2)sc(NC(=O)c2ccc(Cl)cc2)c1C(N)=O,–,33,–,–,–,–
CC(C)(C)c1nc(SCc2nc(N)nc(Nc3ccccc3)n2)n[nH]1,–,–,–,–,–,–
O=C(C(Sc1ccccc1)c1ccccc1)N1CCN(c2cccc(C(F)(F)F)c2)CC1 (centres undefined),–,·,–,30.7,–,–
O=C(CC1C(=O)Nc2nc3ccccc3n21)Nc1ccccc1 (centres undefined),–,–,–,–,–,–
c1ccc(-c2cc3nc(NCc4ccncc4)ccn3n2)cc1,–,–,–,–,–,–
CCCN1C=NS(=O)(=O)c2cc(C(=O)Nc3ccc(OC)c(Cl)c3)ccc21,–,51,–,–,–,–
COc1ccc(OC)c(Nc2nc(-c3ccc(Cl)cc3)c(C)s2)c1,–,–,–,–,42,–
O=C(Nc1oc2ccccc2c(=O)c1-c1ccc2c(c1)OCO2)C1CCCCC1,–,83,–,–,–,–
